This passage reports inhibition results from PubChem BioAssay AID624267 (The Scripps Research Institute Molecular Screening Center, 2012).

Screen size: about 360,000 compounds; about 1,400 (0.39%) were called active. The entries come from a sample that favours actives as a whole. Values without a mark were called inactive. Rule as the data show it: active = inhibition above about 21%; inactive = the rest.

In the assay the target is Receptor-interacting serine/threonine-protein kinase 2 (Homo sapiens) (UniProt O43353). Description: NOD2-RIPK2 binding disruptors in cells, primary screen, fluorescence, CHO cells, BLA complementation (AID 624267).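 Also: 0% = vehicle only and 100% = reference blocker.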 To be noted: CHO BLA complementation NOD2-RIPK2, CCF4 ratio; at 4.98 µM; active compounds read high.
Receptor-interacting serine/threonine-protein kinase 2 (Homo sapiens), sequence (O43353 whole entry, looked up): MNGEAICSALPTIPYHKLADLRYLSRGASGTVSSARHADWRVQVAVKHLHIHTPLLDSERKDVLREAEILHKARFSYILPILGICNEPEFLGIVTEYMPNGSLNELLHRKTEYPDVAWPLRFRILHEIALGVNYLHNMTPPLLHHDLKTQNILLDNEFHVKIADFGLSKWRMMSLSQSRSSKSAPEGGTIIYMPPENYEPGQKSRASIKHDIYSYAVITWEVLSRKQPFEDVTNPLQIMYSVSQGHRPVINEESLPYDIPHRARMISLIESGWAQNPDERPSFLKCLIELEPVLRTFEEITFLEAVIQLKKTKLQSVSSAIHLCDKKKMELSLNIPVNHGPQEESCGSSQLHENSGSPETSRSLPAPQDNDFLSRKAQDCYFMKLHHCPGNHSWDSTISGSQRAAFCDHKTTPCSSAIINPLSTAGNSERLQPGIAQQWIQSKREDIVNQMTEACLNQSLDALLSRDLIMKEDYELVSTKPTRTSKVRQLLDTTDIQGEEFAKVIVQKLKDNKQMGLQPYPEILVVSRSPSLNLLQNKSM
Turning to `CC(C(=O)Nc1ccc(Cl)cc1Cl)N1CC=C(c2ccccc2)CC1` (stereo not given), the inhibition was -16.5%.
As to `COc1ccccc1NC(=O)N1C[C@@H]2C[C@@H](C1)c1cccc(=O)n1C2`, the inhibition is -9.61%.
Take `CC[C@H]1CC2CN3CCc4c([nH]c5ccccc45)C(C(=O)OC)(C2)C13` (stereo not given in full): the inhibition is -13.6%.
For `c1ccc(CCNC2CCCCCC2)cc1`, the inhibition was -21.6%.
In the case of `CCOC(=O)[C@]12Cc3ccccc3[C@H]1N(C1CCCCC1)C(=O)c1cc(OC)ccc12`, the inhibition is 43.5% (active).
The value for `COc1cc(OC)cc(C2(C#N)CCN(C)CC2)c1` was -12.2%.
For the compound `Cc1ccc2c(c1)C1CN(C)CCC1N2C(=O)Cn1nnc(-c2ccccc2F)n1` (stereo not given), the inhibition is -3.9%.
In the case of `CC(=NCc1ccc2c(c1)OCO2)c1c(O)[nH]c(=O)[nH]c1=O` it was 4.27%; in that of `CC(=O)OC1C2(CC3N4C(=O)C5(CO)SSC4(CC31O)C(=O)N5C)OC(C)C(C)(C)C2=O` (stereo not given), 63.9% (active).
`CCOC(=O)c1cccc(C2=C(CNC(=O)c3ccncc3)[C@H]3CC[C@@H](C2)N3Cc2ccccc2)c1`: the inhibition is -12.2%.
Turning to `CCOC(=O)[C@]12Cc3cc(OC)ccc3[C@H]1N(C(C)C)C(=O)c1ccccc12`, the inhibition is -1.01%.
In the case of `CNCC(O)c1cc(F)c(OCc2ccccc2)c(OCc2ccccc2)c1F` (stereo not given) it was -9.31%; in that of `CN(C)CC1Oc2ccccc2OC1(O)c1ccccc1` (stereo not given), 54.1% (active); in that of `CCN1CCN(Cc2cc(OC)c3c(c2)OCO3)CC1`, -5.64%.
In the case of `COC(=O)C1=C(c2ccc(Cl)c(C(F)(F)F)c2)C[C@@H]2CC[C@H]1N2C(=O)NC1CC1` it was -1.54%.

As a reminder, the inhibition is the drop in the measured response relative to a control, in per cent.
